These results are taken from ChEMBL document CHEMBL3988442, “University of Dundee, Small-Polar-MMV Screening Library” (2021).

Molecules are shown by their SMILES.

The target in this experiment is AMP-activated protein kinase, AMPK (Homo sapiens) (UniProt P54646+O43741+P54619+Q9UGJ0+Q9Y478+Q13131+Q9UGI9). The experiment is described as follows: AMP-dependent Kinase enzyme assay. An in vitro enzyme assay that detects ADP turnover that is directly proportional to AMPK activity. This uses naive AMPK that is activated during the assay with MK-8722. In kind it is functional. Set-up: scale not given: direction of the effect not stated beside the values. The note with it: 30 µM.
Regarding `Cc1ccc(N2CCCN(C(=O)CCc3ccsc3)CC2)nn1`, the Percent Effect was -4.33%. The same measure for `CNC(=O)c1ccc(C2CN(c3cc(C)nc(N)n3)CCO2)nc1` (centres undefined): -3.96%; for `CC(C)c1cc(C(=O)NCCc2nc(-c3cccnc3)n[nH]2)[nH]n1`: 57.4%; for `COc1ccc(CN2CC(n3cccn3)C2)cc1F`: -6.94%.

On to `CCn1c(C2CCN(C(=O)c3ccc4sc(C)nc4c3)CC2)n[nH]c1=O`, for which the Percent Effect is -0.0637%. Under `CS(=O)(=O)NCCN1CCSCC1c1ccc(Cl)cc1` (centres undefined) stands 1.33%. Under `CC(C)c1nnc(CN2CCc3ccc(S(N)(=O)=O)cc32)o1` stands -0.483%; under `CCC(C(=O)NCc1nc(C)cc(C(F)(F)F)n1)n1cccn1` (centres undefined), 4.67%; under `CCc1ccc(C(=O)NC2CCN(c3ccn(C)n3)C2)o1` (centres undefined), 1.78%.

On to `CC(=O)N1CCc2c(nc(N(C)C)nc2NCCCn2ccnc2)C1`, for which the Percent Effect is 2.43%.

Consider `COc1ccc(CCn2cnc(C#N)n2)cc1`, for which the Percent Effect was -6.21%.

In the case of `CSC1(CNC(=O)N(C)Cc2ccc(C)s2)CCOCC1`, the Percent Effect is -2.72%. The same measure for `Cc1[nH]c2c(C)ccc(C)c2c1CC(=O)NC1CCCNC1=O` (centres undefined): 6.1%; for `c1ccc(Cc2noc(-c3ccc(NCC4CCCOC4)nc3)n2)cc1` (centres undefined): 6.64%. For the compound `COc1ccc(OC)c(-c2cc(C(=O)NCC3(CO)CC3)n(C)n2)c1`, the Percent Effect was -3.88%. The same measure for `CC(C)c1nc(C2CCCN2CCOCC2CC2)no1` (centres undefined): 7.32%; for `Cc1ccc(C(C)NC(=O)N2CCCN(CC(F)F)CC2)s1` (centres undefined): -1.15%. Under `O=C(CCn1ccnn1)N1CCCC(n2cncn2)C1` (centres undefined) stands 14.6%; under `COCCOCC1CCN(C(=O)c2ccc3[nH]cnc3c2)C1` (centres undefined), -11.9%.
